Assay results: ChEMBL document CHEMBL4513216, “Probing the Open Global Health Chemical Diversity Library for Multistage-Active Starting Points for Next-Generation Antimalarials” (ACS Infect Dis, 2020)
In all, about 68,000 compounds went through this assay and about 2,700 (4%) showed an effect of 50% or more. What follows is part of a selection rich in strong results, with near analogues and random picks from the rest.

System: Plasmodium berghei
Experiment: Screen against P. berghei liver stage (PbLuc), transformed with Luciferase, at 2uM
Format: functional, HepG2
Conditions: tested at 2 uM

Row | SMILES | INHIBITION
1 | CCN1CCCC(O)(CNCc2ccccn2)C1 (stereo unspecified) | -36.39%
2 | CCC(CO)N(Cc1ccc(C(=O)O)cc1)Cc1ccsc1 (stereo unspecified) | 2.17%
3 | CCOC(=O)NC(CNC(=O)c1ccccn1)CC(C)C (stereo unspecified) | -15.54%
4 | CC(C)c1nc(CN2CCCC2Cn2cncn2)no1 (stereo unspecified) | -13.92%
5 | CCC(NC(=O)c1nn(C)cc1C(=O)O)c1ccccc1 (stereo unspecified) | 49.95%
6 | CCCc1cnc(C)nc1NCCc1nc(C)cc(=O)[nH]1 | 20.14%
7 | Cn1cc(CN2CCOC[C@H]2c2nc(C(C)(C)C)co2)c2ccccc21 | 50.17%
8 | CCOCCCC(=O)NS(=O)(=O)c1ccc(C)s1 | 23.64%
9 | CN1C(=O)CCC12CCN(c1ccc(C#N)cn1)CC2 | 5.22%
10 | COc1cc(COCC2CCN(Cc3cccnc3)CC2)cc(OC)c1 | 20.76%
11 | O=C1CC[C@H]2[C@H](CCN2C(=O)N2CCCC2)N1Cc1ccncc1 | -61.95%
12 | COc1ccsc1C(=O)N1CCCC1c1c(C)nn(C)c1OC (stereo unspecified) | -11.31%
13 | Cc1cc(C(=O)N2CCN(Cc3ccsc3)CC2)c(C)n1C1CC1 | 53.58%
14 | Cc1cnn(C2CN(CCOc3ccccc3C#N)C2)c1 | -21.72%
15 | CC(C)N1CCC(N(C)c2ccnc(N(C)C)n2)CC1 | 69.67%
16 | Cn1c2ccccc2c2ncn(CCCN3CCOCC3)c(=O)c21 | 23.65%
17 | COc1cccc(C2CC(=O)Nc3c2c(=O)n(C)c2ncnn32)c1 (stereo unspecified) | 15.49%
18 | O=C(CC1CCN(c2cccnn2)CC1)Nc1nncs1 | -24.13%
19 | CCN(Cc1noc(C)n1)C(=O)C(c1ccc(C)cc1)N(C)C (stereo unspecified) | -0.28%
20 | O=C(c1ccno1)N1CCO[C@]2(CCC[C@@H]2COCc2ccncc2)C1 | 64.99%
21 | CN(C)c1nc2c(c(N(C)C)n1)CCN(C(=O)CN1C[C@H]3CC[C@@H]1C3)C2 | -34.98%
22 | COc1ccc(CNCc2ccnc(N3CCCCC3)c2)cc1OC | 30.91%

Row | SMILES | INHIBITION
23 | Cn1cc(Cl)c(C(=O)N2CCCN(C3Cc4ccccc4C3)CC2)n1 | -18.65%
24 | FC(F)(F)c1ccc2[nH]c([C@H]3CCNC3)nc2c1 | 62.8%
25 | COCC(NC(=O)c1ccc[nH]1)c1cccc(C(F)(F)F)c1 (stereo unspecified) | 11.28%
26 | COCCOc1ccccc1C(=O)NCCN(C)C(C)C | 27.5%
27 | CCc1nsc(N2CCCN(C(=O)COc3ccccc3)CC2)n1 | -26.86%
28 | CC(Cn1cccn1)NC(=O)NCCN1CCCCCC1=O (stereo unspecified) | 50.03%
29 | O=C(Nc1ccc(I)cc1C(=O)NCCN1CCOCC1)c1ccco1 | -54.79%
30 | CCC(NC(=O)c1cccc(N2CCCC2=O)c1)c1ccc(OC)cc1 (stereo unspecified) | 30.34%
31 | CCn1cc(NC(=O)Nc2ccc3c(c2)OCCO3)cn1 | -27.62%
32 | Cc1nc(-c2ccccc2C)n(CC(=O)NC(C)C2CC2)n1 (stereo unspecified) | 12.66%
33 | Cc1nc(CN2CCN(S(=O)(=O)N3CCOCC3)CC2)oc1C | -9.04%
34 | Cn1cc(C(=O)CC2CCCN2C(=O)c2cncc3ccccc23)cn1 (stereo unspecified) | 11.1%
35 | O=C(NC1CCCN(c2ccccc2Cl)C1)c1nc(=O)[nH][nH]1 (stereo unspecified) | 8.05%
36 | Cc1nc(CN(C)c2nccc(C(F)(F)F)n2)cs1 | 60.13%
37 | CCN(CC)C(=O)CN1CCC2(C=Cc3cc(Cl)c(C)cc3O2)CC1 | 1.4%
38 | COc1cc(C(=O)N(Cc2cnn(C)c2)C(C)C)ccc1OC(C)C | -31.57%
39 | Cc1ncnc2c1CCN(C(=O)c1ccncc1F)CC2 | 6.81%
40 | Fc1cccc(Cl)c1CN1CCC(c2n[nH]c3ncccc23)CC1 | 53.65%
41 | CN(Cc1ccc(Cl)s1)C(=O)Cn1nc(-c2ccc(F)cc2)oc1=O | 14.82%
42 | CCN(Cc1ccncc1)C1CCCN(C/C=C/c2ccc(F)cc2)C1 (stereo unspecified) | 27.95%
43 | CN1CC2(CCCN(Cc3nnc(-c4ccco4)o3)CC2)OC1=O (stereo unspecified) | 16.82%
44 | CC(=O)N1CCN(C(=O)c2cnc(OC(C)C)c(Cl)c2)CC1 | 55.36%

Row | SMILES | INHIBITION
45 | Cc1ccc(CN2C[C@@H]3C[C@H](C(=O)NCC4CC4)N(C)[C@@H]3C2)o1 | 21.06%
46 | CCCc1cc(CNC2CCN(c3cc(C(C)C)nc(C)n3)CC2)on1 | -8.34%
47 | OC(COCc1ccco1)CSc1nnc2ccccn12 (stereo unspecified) | 76.82%
48 | O=C(c1ccc(O)nc1)N1CCN(C(=O)c2ccc(F)cc2F)CC1 | 19.06%
49 | Cc1ccsc1CNCc1c(C(C)C)nn(C)c1N1CCOCC1 | -28.5%
50 | CS(=O)(=O)N[C@@H]1CCO[C@]2(CCN(C(=O)c3cscn3)C2)C1 | 23.1%
51 | Cn1cc(C(=O)N2CC[C@@H]3[C@@H]2CCN3Cc2cccnc2)cn1 | -31.39%
52 | COc1nc2ccn(CCc3cnccn3)c(=O)c2cc1C#N | -32.52%
53 | CN(Cc1nc2ccccc2s1)C1CCCN(c2cccnn2)C1 (stereo unspecified) | 29.39%
54 | O=C(c1cc2c(s1)CCC2)N1CCN(c2cnccn2)CC1 | -32.45%
55 | CCN1CCC(CNCc2c[nH]nc2C(C)(C)C)C1 (stereo unspecified) | 37.68%
56 | CS(=O)(=O)NCCCNC(=O)c1cccc(-n2cccc2)c1 | 30.31%
57 | COc1ccc(C(=O)N(Cc2cnn(C)c2)C(C)C)cc1Br | 9.36%
58 | CCn1cc(S(=O)(=O)Nc2nc3c(s2)CC(C)CC3)cn1 (stereo unspecified) | 32.56%
59 | CCn1nc(C)c2nc(C(C)C)nc(NCCCn3cccn3)c21 | -25.67%
60 | Cc1nn(C)c(C)c1C(=O)NCc1ccnc(OCC(F)(F)F)c1 | 11.09%
61 | CCS(=O)(=O)Cc1nc(-c2cnn3c(C)cc(C)nc23)no1 | -9.94%
62 | CCc1ncc(C(=O)N2CCN(c3cnn(C)c(=O)c3)CC2)cn1 | 24.36%
63 | CCn1c(N)nc2cc(C(=O)N3CCCOCC3)cnc21 | 40.47%
64 | O=C(NC1CC1)C1CN(Cc2ccc3c(c2)OCCO3)CCN1 (stereo unspecified) | 54.73%
65 | Cc1nn(-c2ccccc2)cc1C(=O)N1CCCC(n2cccn2)C1 (stereo unspecified) | 11.1%
66 | C=C(C)COCCNC(=O)C1CCCN1C(C)=O (stereo unspecified) | 45.75%

Row | SMILES | INHIBITION
67 | CNC(=O)c1cc2c(nc1NC(C)C)CCNCC2 | -9.98%
68 | Cc1cnn(CC2CCCN2C(=O)CCc2ccncc2)c1 (stereo unspecified) | -5.39%
69 | Cn1cc(CN2CCOC(c3cccc(-c4cncnc4)n3)C2)cn1 (stereo unspecified) | 0.12%
70 | O=S(=O)(Cc1ccccc1)c1nnc(N2CCOCC2)s1 | 52.08%
71 | CCc1nnc2n1CCN(Cc1nc(-c3ccoc3)no1)C2 | 73.05%
72 | O=C(NC[C@]1(O)CCN(Cc2ccsc2)C[C@H]1O)c1c[nH]cn1 | 69.45%
73 | Cc1cc(C)c(CCNC(=O)CN2CCCN(C(N)=O)CC2)c(C)c1 | 66.74%
74 | COCCc1noc(CNC(=O)C2CC(=O)N(C(C)(C)C)C2)n1 (stereo unspecified) | -28.97%
75 | CCc1ncnc2c1CCN(Cc1nccs1)CC2 | -6.83%
76 | CSCCC(NC(N)=O)C(=O)NCc1c(C)nn(-c2ccccc2)c1C (stereo unspecified) | -58.01%
77 | O=C(Cc1cccc2ccccc12)N1CCC(Nc2cccnn2)CC1 | -58.05%
78 | CC(=O)N1[C@H](CN(C)C)C[C@@H]2CN(C(=O)Cc3cccs3)CC[C@@H]21 | 6.24%
79 | O=C1NCCN1CCNc1cc(-c2ccccc2)nc2ccnn12 | -8.8%
80 | COC(=O)c1cc(C2CC2)nc2c(C#N)cnn12 | 11.95%
81 | FC(F)(F)CCc1ncnn1-c1ccc2c(c1)OCO2 | 11.9%
82 | Cc1cc(C(=O)N2C[C@@H](C(=O)O)[C@H](C(C)C)C2)cs1 | -3.66%
83 | O=C(c1cccc(O)c1)N1CCN(Cc2nnc(C3CCC3)o2)CC1 | 1.41%
84 | CC(C)NC(=O)Cn1cc(OCc2ccc(F)cc2)c(=O)cc1CO | 14.65%
85 | CC(C(=O)N1CCN(c2ccc(F)cc2)CC1)n1ccnc1 (stereo unspecified) | -20.89%
86 | Cc1ccc2c(c1)C(=O)NCC1(CCN(C(=O)c3cnccn3)CC1)O2 | 64.07%
87 | CC[C@@H](c1ccccc1)n1c(CCN)n[nH]c1=O | 31.69%
88 | c1csc(-c2nc(CNCCn3cccn3)cs2)c1 | 4.18%

Row | SMILES | INHIBITION
89 | CC(C)C[C@H](Nc1nc(C2CCCC2)nc2c1cnn2C)C(N)=O | 52.38%
90 | Cc1occc1C(=O)N1CCc2ncnc(-c3cnn(C)c3)c2CC1 | 23.27%
91 | Cc1ccc(NS(=O)(=O)c2c[nH]c3ncccc23)nc1 | -27.36%
92 | COC[C@]1(O)CCN(C(=O)c2ccc(CN(C)C)o2)CC1(C)C | 8.88%
93 | Cn1c2c(ccc1=O)CC(Nc1ncc(F)cn1)CC2 (stereo unspecified) | 6.22%
94 | Cc1cc(-c2ccccc2C(=O)O)nc(C2CCCCN2C)n1 (stereo unspecified) | 11.52%
95 | CCc1nc2ccccc2c(=O)n1CC1(O)CCN(C(=O)COC)CC1 | 56.99%
96 | NCC(c1ccc(Cl)cc1)N1CCc2sccc2C1 (stereo unspecified) | -5.59%
97 | CC(C)NC1CCc2c(ccc(=O)n2CCN2CCOCC2)C1 (stereo unspecified) | -21.78%
98 | CC(C)COC(C)C(=O)N1CCCCCC1 (stereo unspecified) | 7.46%
99 | COc1ncc(C(=O)NCc2ccccc2)cn1 | 60.36%
100 | COc1ccc(CNC(=O)N2CCN(C)[C@@H]3CS(=O)(=O)C[C@@H]32)cc1 | -47.18%
101 | CC(C(=O)N1CCCC1)N1CCC(c2nccn2CC2CCC2)CC1 (stereo unspecified) | -19.54%
102 | O=C(NC[C@]12COC[C@H]1CN(Cc1ccco1)C2)c1ccccc1 | -36.34%
103 | Cc1noc(C(C)C)c1C(=O)NCc1ccc2c(c1)OCCO2 | 56.02%
104 | COc1ccc2c(c1)OCC(CNC(=O)c1ccncc1)C2 (stereo unspecified) | 31.38%
105 | Cc1ncsc1CN1C[C@@H]2CC[C@H]1CN(Cc1ccccc1)C2 | 15.68%
106 | COCCC1(CO)CCCN(Cc2ccc(C(F)(F)F)nc2)C1 (stereo unspecified) | 26.66%
